Several values for one entry are separate records, joined by “and”; a condition that tells them apart may be missing. Identical values can stand only once. Unmarked numbers belong to inactive results.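 The calls were made as follows: active = AUC reduced over 20% with Padj below 0.05 in at least 2 of 3 replicates; inactive = otherwise.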
These compounds were tested on Bifidobacterium longum subsp. longum (assay: growth AUC relative to DMSO control (median of replicates) (fraction); higher = more growth (less inhibition), active = hit call of the paper). Details: 20 µM; 24 h.
Outline: (§1)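 In round-bottom 96-well plates sealed with pierced gas-permeable seals, gut bacterial monocultures in mGAM were grown anaerobically at 37 °C from OD600 0.05 with 20 µM compound (1% DMSO). OD600 readings were taken hourly for 24 h, and the minimum OD was set to 0. Area under the growth curve was then normalised to the plate median of solvent-only wells, or to row and column medians on the industrial chemical plate. The value given is the median of three biological replicates grown on separate days.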

Row | SMILES | growth AUC
1 | Cc1c(N)cccc1N | 1
2 | c1cc2ccc3cccc4ccc(c1)c2c34 | 0.948
3 | O=c1oc2ccccc2c(O)c1C1CC(c2ccc(-c3ccc(Br)cc3)cc2)Cc2ccccc21 (stereo not drawn) | 0.647 (active)
4 | COP(=O)(OC)SCn1c(=O)oc2cc(Cl)cnc21 | 1.01
5 | CNC(=O)ON=C(CSC)C(C)(C)C | 0.999
6 | COc1ccc(/C(=C/C(=O)N2CCOCC2)c2ccc(F)cc2)cc1OC | 0.958
7 | Cc1ccc(N=CN(C)C=Nc2ccc(C)cc2C)c(C)c1 | 1.03
8 | Cc1c(COC(=O)[C@@H]2[C@H](/C=C(\Cl)C(F)(F)F)C2(C)C)cccc1-c1ccccc1 | 0.923
9 | CCOP(=S)(OCC)Oc1cc(-c2ccccc2)on1 | 1.06
10 | COP(=O)(OC)C(O)C(Cl)(Cl)Cl (stereo not drawn) | 1.02
11 | C=CC(N)=O | 0.875
12 | CNC(=O)Oc1cc(C)c(S(C)=O)c(C)c1 (stereo not drawn) | 1.04
13 | COP(N)(=O)SC (stereo not drawn) | 0.989
14 | CCOP(=S)(OCC)Oc1nc(Cl)c(Cl)cc1Cl | 0.943
15 | CC(=NC#N)N(C)Cc1ccc(Cl)nc1 | 1.03 and 0.979
16 | O=C(NC(=O)c1c(F)cccc1F)Nc1ccc(Cl)cc1 | 0.954
17 | O=C(Nc1ccccc1)c1ccccc1I | 1.03
18 | COCc1c(F)c(F)c(COC(=O)[C@@H]2[C@@H](C=C(Cl)Cl)C2(C)C)c(F)c1F | 1.03
19 | CN1CSC(=S)N(C)C1 | 1.01
20 | O=C1c2ccccc2C(=O)N1SC(Cl)(Cl)Cl | 0.988

Row | SMILES | growth AUC
21 | CC(C)(C)c1ccc(CCOc2ncnc3ccccc23)cc1 | 0.996
22 | NCP(=O)(O)O | 1.04
23 | CC1CNC(=S)N1 (stereo not drawn) | 1.01
24 | CC1(C)[C@H](/C=C(\Cl)C(F)(F)F)[C@@H]1C(=O)O[C@@H](C#N)c1cccc(Oc2ccccc2)c1 | 0.963
25 | COP(=S)(OC)SCN1C(=O)c2ccccc2C1=O | 0.951
26 | COP(=S)(OC)Oc1ccc(S(C)(=O)=O)c(C)c1 | 0.831
27 | CC(C)NC(=O)N1CC(=O)N(c2cc(Cl)cc(Cl)c2)C1=O | 1.01
28 | Cc1ccc(NC(=O)c2snnc2C)cc1Cl | 0.898
29 | COCC(=O)N(c1c(C)cccc1C)N1CCOC1=O | 0.963
30 | O=C(NC(=O)c1c(F)cccc1F)Nc1ccc(Cl)c(Oc2ncc(C(F)(F)F)cc2Cl)c1 | 0.917
31 | COP(=O)(OC)OC(Br)C(Cl)(Cl)Br (stereo not drawn) | 0.99
32 | CC(C)(COCc1cccc(Oc2ccccc2)c1)c1ccc(OC(F)(F)Br)cc1 | 0.966
33 | CC1(C)C(C=C(Cl)Cl)C1C(=O)OC(C#N)c1cccc(Oc2ccccc2)c1 (mixture of isomers) | 0.984
34 | CNC(=O)Oc1ccccc1OC(CCl)OC (stereo not drawn) | 1.02
35 | CCOP(=O)(OCC)Oc1ccc([N+](=O)[O-])cc1 | 1.15
36 | N#Cc1cc(Br)c(O)c(Br)c1 | 1.05
37 | COP(=S)(OC)Oc1cc(Cl)c(I)cc1Cl | 0.918
38 | COP(=S)(OC)Oc1ccc([N+](=O)[O-])cc1 | 1.03
39 | CC(C)[C@@H](Nc1ccc(C(F)(F)F)cc1Cl)C(=O)OC(C#N)c1cccc(Oc2ccccc2)c1 (stereo partly drawn) | 1.02

The compounds below were run on Clostridium difficile in the same assay as above. Details: 20 µM; 24 h.
Outline: as §1

Row | SMILES | growth AUC
40 | Cc1c(N)cccc1N | 1
41 | c1cc2ccc3cccc4ccc(c1)c2c34 | 0.959
42 | O=c1oc2ccccc2c(O)c1C1CC(c2ccc(-c3ccc(Br)cc3)cc2)Cc2ccccc21 (stereo not drawn) | 0.263 (active)
43 | COP(=O)(OC)SCn1c(=O)oc2cc(Cl)cnc21 | 1
44 | CNC(=O)ON=C(CSC)C(C)(C)C | 1
45 | COc1ccc(/C(=C/C(=O)N2CCOCC2)c2ccc(F)cc2)cc1OC | 1
46 | Cc1ccc(N=CN(C)C=Nc2ccc(C)cc2C)c(C)c1 | 1.04
47 | Cc1c(COC(=O)[C@@H]2[C@H](/C=C(\Cl)C(F)(F)F)C2(C)C)cccc1-c1ccccc1 | 1.02
48 | CCOP(=S)(OCC)Oc1cc(-c2ccccc2)on1 | 1.02
49 | COP(=O)(OC)C(O)C(Cl)(Cl)Cl (stereo not drawn) | 1
50 | C=CC(N)=O | 1.01
51 | CNC(=O)Oc1cc(C)c(S(C)=O)c(C)c1 (stereo not drawn) | 0.968
52 | COP(N)(=O)SC (stereo not drawn) | 1.03
53 | CCOP(=S)(OCC)Oc1nc(Cl)c(Cl)cc1Cl | 1.01
54 | CC(=NC#N)N(C)Cc1ccc(Cl)nc1 | 0.986 and 1
55 | O=C(NC(=O)c1c(F)cccc1F)Nc1ccc(Cl)cc1 | 1.01
56 | O=C(Nc1ccccc1)c1ccccc1I | 1.08
57 | COCc1c(F)c(F)c(COC(=O)[C@@H]2[C@@H](C=C(Cl)Cl)C2(C)C)c(F)c1F | 0.994
58 | CN1CSC(=S)N(C)C1 | 0.976
59 | O=C1c2ccccc2C(=O)N1SC(Cl)(Cl)Cl | 1.01

Row | SMILES | growth AUC
60 | CC(C)(C)c1ccc(CCOc2ncnc3ccccc23)cc1 | 0.98
61 | NCP(=O)(O)O | 1.06
62 | CC1CNC(=S)N1 (stereo not drawn) | 1.06
63 | CC1(C)[C@H](/C=C(\Cl)C(F)(F)F)[C@@H]1C(=O)O[C@@H](C#N)c1cccc(Oc2ccccc2)c1 | 0.988
64 | COP(=S)(OC)SCN1C(=O)c2ccccc2C1=O | 0.94
65 | COP(=S)(OC)Oc1ccc(S(C)(=O)=O)c(C)c1 | 0.985
66 | CC(C)NC(=O)N1CC(=O)N(c2cc(Cl)cc(Cl)c2)C1=O | 1.04
67 | Cc1ccc(NC(=O)c2snnc2C)cc1Cl | 1
68 | COCC(=O)N(c1c(C)cccc1C)N1CCOC1=O | 0.983
69 | O=C(NC(=O)c1c(F)cccc1F)Nc1ccc(Cl)c(Oc2ncc(C(F)(F)F)cc2Cl)c1 | 1.1
70 | COP(=O)(OC)OC(Br)C(Cl)(Cl)Br (stereo not drawn) | 0.987
71 | CC(C)(COCc1cccc(Oc2ccccc2)c1)c1ccc(OC(F)(F)Br)cc1 | 1.01
72 | CC1(C)C(C=C(Cl)Cl)C1C(=O)OC(C#N)c1cccc(Oc2ccccc2)c1 (mixture of isomers) | 1.04
73 | CNC(=O)Oc1ccccc1OC(CCl)OC (stereo not drawn) | 1.03
74 | CCOP(=O)(OCC)Oc1ccc([N+](=O)[O-])cc1 | 1.03
75 | N#Cc1cc(Br)c(O)c(Br)c1 | 0.98
76 | COP(=S)(OC)Oc1cc(Cl)c(I)cc1Cl | 0.937
77 | COP(=S)(OC)Oc1ccc([N+](=O)[O-])cc1 | 1.02
78 | CC(C)[C@@H](Nc1ccc(C(F)(F)F)cc1Cl)C(=O)OC(C#N)c1cccc(Oc2ccccc2)c1 (stereo partly drawn) | 1.04
